From PubChem BioAssay
Rows were chosen to be rich in hits. Some 6.1% of all compounds tested hit in one or more screens of this group.
DUSP1 inh = MKP-1 phosphatase inhibitors, primary screen, biochemical, in vitro. AID 374, 2006. recombinant MKP-1, OMFP hydrolysis fluorescence. inhibition, %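 (compounds tested at a single concentration somewhere between 10 and 100 µM)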. hit rate 0.15% among 65,000. Dual specificity protein phosphatase 1 (Homo sapiens), P28562;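 active = inhibition above about 50%, limit read from the data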;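 also: 0% = DMSO max control wells and 100% = wells with enzyme stopped by NaOH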
M1 ag = M1 muscarinic receptor agonists, primary screen, CHO-M1 cells, Fluo-4 calcium, agonist mode | hit rate 3% among 64,000 | Muscarinic acetylcholine receptor M1 | B-score at 10 µM | Fluo-4 calcium fluorescence; hits give high values;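 active = fluorescence rise, raw or as B-score row- and column-corrected plate score, outside the 99.7% band of its plate's samples, either direction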
M1 antag = antagonists of rat M1 muscarinic receptor; Muscarinic acetylcholine receptor M1 (Rattus norvegicus), P08482; CHO-M1 cells, Fluo-4 calcium, ACh EC80 antagonist mode; hits give low values; B-score at 10 µM; hit rate 3.4% among 64,000;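 active = calcium fluorescence response, raw or row-and-column corrected B-score, differing from the plate sample mean either way at a set confidence level, mostly lower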
Target sequence (P08482 whole entry, looked up): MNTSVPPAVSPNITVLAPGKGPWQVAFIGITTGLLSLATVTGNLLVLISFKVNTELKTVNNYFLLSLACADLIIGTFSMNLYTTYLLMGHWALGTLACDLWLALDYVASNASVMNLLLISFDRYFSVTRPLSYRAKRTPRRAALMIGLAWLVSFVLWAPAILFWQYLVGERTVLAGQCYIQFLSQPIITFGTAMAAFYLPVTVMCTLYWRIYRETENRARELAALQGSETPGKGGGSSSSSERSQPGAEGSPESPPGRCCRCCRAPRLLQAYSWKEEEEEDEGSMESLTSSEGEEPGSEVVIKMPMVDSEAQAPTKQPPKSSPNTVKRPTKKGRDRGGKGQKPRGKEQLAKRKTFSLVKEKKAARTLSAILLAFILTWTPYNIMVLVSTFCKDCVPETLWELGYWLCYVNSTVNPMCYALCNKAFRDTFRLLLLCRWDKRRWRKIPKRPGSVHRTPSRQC
Hsp90 block = tumor Hsp90 inhibitors, primary screen, cell lysate, fluorescence polarization, NCI-N417 lysate | hit rate 0.35% among 64,000 | inhibition, % at 30 µM | Cy3B-geldanamycin FP displacement;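 active = inhibition above 50%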;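 also: 0% = tracer plus lysate wells and 100% = tracer alone without lysate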
MMP13 inh = human MMP13 inhibitors, primary screen, biochemical, FRET peptide cleavage. Collagenase 3 (Homo sapiens), P45452. MMP-13 fTHP FRET cleavage, Mca fluorescence. inhibition, % at 4 µM. hit rate 0.07% among 65,000. AID 570, 2006;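 active = inhibition above the mean of compound-free control plate wells plus 3 SD, cut at about 14% in these data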;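 also: 0% = DMSO wells and 100% = wells with reference MMP-13 inhibitor after basal subtraction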
Cdc25B inh = inhibitors of Cdc25B phosphatase catalytic domain, primary screen, biochemical, OMFP fluorescence; M-phase inducer phosphatase 2 (Homo sapiens), P30305; recombinant Cdc25B, OMFP fluorescence Ex485/Em525; inhibition, %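 (compounds tested at 10 µM final in the well)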; hit rate 0.1% among 65,000; AID 368, 2006; in the data active = inhibition above about 50%
M1 antag confirm = rat M1 muscarinic receptor antagonists, confirmation, CHO cells, Fluo-4 calcium, duplicate. shares compounds with M1 antag. ACh EC80 antagonism; hits give low values. calcium response (max-min fluorescence) at 10 µM. hit rate 43% among 1,700;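 active = calcium response below the same-plate mean of wells given acetylcholine alone at its 80%-effect dose, minus 3 SD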;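 also: raw fluorescence intensity difference in arbitrary instrument units and not normalized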
mGluR4 antag = human mGluR4 response to M1 antagonist hits, M1 allosteric modulator project, cell-based, antagonist mode, secondary assay 1. fluorescence response (max-min) at 10 µM. hit rate 0.9% among 1,700. shares compounds with M1 antag. CHO-mGluR4 calcium flux, Fluo-4 fluorescence, glutamate EC80; hits give low values;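 active = fluorescence response below the plate's average for near-maximal glutamate wells, less 3 SD of those wells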;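 also: raw unnormalized fluorescence span taken in the window right after glutamate addition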
Active calls of the source: *; · = no result shown.

SMILES | DUSP1 inh | M1 ag | M1 antag | Hsp90 block | MMP13 inh | Cdc25B inh | M1 antag confirm | mGluR4 antag
COC(=O)c1ccc(NC(=O)Cc2ccccc2)cc1 | -2 | -0.45 | -0.2 | 1 | -2 | -6 | · | ·
COc1ccc(CN2CCN(c3ccccn3)CC2)cc1OCc1ccccc1 | -21 | 2.2 | -2.7* | -1 | 4 | -16 | 573* | 171
CC(C)Sc1nc(-c2cccs2)nc2c1c(=O)n(C)c(=O)n2C | 11 | -0.39 | -0.33 | 0 | 5 | 6 | · | ·
CC1(C)CC(=O)c2c(nc3ccccc3c2N)C1 | -11 | -0.23 | -0.23 | -2 | -23 | 4 | · | ·
CCOC(=O)C1=C(C)NC(=O)NC1c1ccc(N(CC)CC)cc1 (configuration not stated) | 7 | 0.83 | -3.1* | 0 | 3 | 0 | 391* | 274
COc1ccc(C)cc1NC(=O)C1CCN(S(=O)(=O)c2cccc3cccnc23)CC1 | 3 | -0.011 | -0.21 | 1 | -2 | -9 | · | ·
CCOC(=O)CC(Nc1nc(N2CCOCC2)nc(N2CCOCC2)n1)c1ccccc1Cl (configuration not stated) | 9 | -0.05 | -12* | -2 | 0 | 4 | 366* | 242
Cc1nc2ccccc2c2oc(C(=O)NCCN3CCCCC3C)cc12 (configuration not stated) | -6 | -0.63 | -3.4* | -2 | -16 | -10 | 354* | 242
CCOC(=O)C1CCN(S(=O)(=O)c2cccc(-c3cn4ccccc4n3)c2)CC1 | 15 | 0.45 | -3.1* | -4 | -16 | -5 | 601 | 247
CSc1ccc(S(=O)(=O)N2CCN(Cc3ccc4c(c3)OCO4)CC2)cc1 | -1 | -0.16 | -2.1* | 3 | 9 | -15 | 440 | 208
O=P(c1ccccc1)(c1ccccc1)C(c1ccco1)N1CCOCC1 (configuration not stated) | -23 | -1.3 | -1.5 | -1 | 1 | -6 | · | ·
CCc1nc(NCc2ccco2)c2oc3ccccc3c2n1 | 13 | -0.0089 | -3.9* | · | 0 | -16 | 581 | 213
O=C(OCCCN1C(=O)c2ccccc2C1=O)c1ccco1 | -12 | -0.76 | -0.58 | -1 | -2 | -3 | · | ·
O=C(NCCCN1CCN(c2cccc(Cl)c2)CC1)C1CCC(=O)N1Cc1ccccc1Cl (configuration not stated) | 27 | -0.79 | -2* | -3 | -3 | -17 | 532 | 244
Cc1ccc2nc(NC3=NCN(Cc4ccc5c(c4)OCO5)CN3)nc(C)c2c1 | 1 | 0.022 | -4.2* | 2 | -2 | 1 | 90* | 273
O=C(CCN1CCc2ccccc2CC1)c1ccc2c(c1)OCCO2 | -27 | 0.069 | -3.9* | -1 | 0 | 11 | 215* | 194
Cc1nc2c(c(=O)n1CC1CCCO1)c1nc3ccccc3nc1n2CCC(C)C (configuration not stated) | 8 | -0.023 | 1.1 | -1 | -26 | 16 | · | ·
CCOC(=O)Cc1c(C)c2c(C)nn(-c3ccccc3)c2oc1=O | 21 | -0.73 | 0 | -15 | -21 | -4 | · | ·
CCOC(=O)C1=C(C)NC2=C(C(=O)CCC2)C1c1ccc(N(C)C)cc1 (configuration not stated) | 13 | 0.77 | -4.3* | -2 | -3 | -5 | 350* | 272
Cc1noc(C)c1C(=O)Nc1nc(C23CC4CC(CC(C4)C2)C3)cs1 | 8 | -0.1 | 0.17 | 0 | 0 | -2 | · | ·
CCC(c1nnc(SCC(=O)Nc2nnc(-c3ccccc3)o2)o1)N(C)C (configuration not stated) | 12 | 2.3 | -0.091 | -9 | -2 | -8 | · | ·
Cn1c(SCC(=O)N2c3ccccc3Sc3ccc(Cl)cc32)nnc1-c1ccco1 | -14 | -0.46 | -0.43 | 3 | 4 | -5 | · | ·
C1CCC(CNc2c3c(nc4nnnn24)CCCC3)CC1 | 5 | -0.066 | -2.9* | · | 7 | -4 | 651 | 243
Cc1ccc(Cn2c(NCCc3ccccc3)nc3c2c(=O)n(C)c(=O)n3C)cc1 | 2 | -1.1 | -0.36 | -1 | 0 | -9 | · | ·
CCCCNC(=O)c1cc2c(=O)n3cccc(C)c3nc2n(CCN2CCOCC2)c1=N | 2 | · | · | -11 | -378 | 5 | · | ·
SMILES | DUSP1 inh | M1 ag | M1 antag | Hsp90 block | MMP13 inh | Cdc25B inh | M1 antag confirm | mGluR4 antag
N#Cc1nc(COc2ccccc2Cl)oc1N1CCCCCC1 | -1 | 0.2 | 1 | -1 | 6 | 1 | · | ·
COc1ccc(-c2[nH]c(-c3cccc(OC)c3)nc2SCC(=O)NCc2ccco2)cc1 | -3 | -1.1 | -3.1* | -1 | -27 | -14 | 574 | 210
Cc1ccc(S(=O)c2ccc(C)cc2)cc1 | 2 | -0.7 | 0.33 | -1 | 1 | 2 | · | ·
CCOC(=O)N1CCN(C(=O)CCCn2nc(C)c3sc4ccccc4c3c2=O)CC1 | 1 | 2.6 | -0.42 | 0 | -8 | 9 | · | ·
O=C1CC(c2ccc(Cl)cc2)CC(O)=C1C=NCCN1CCNCC1 (configuration not stated) | · | -0.58 | -5.3* | · | 1 | · | 512* | 184
O=C(CN(c1ccccc1)S(=O)(=O)c1ccccc1)N1CCN(Cc2ccc3c(c2)OCO3)CC1 | 5 | -0.099 | -4.1* | -1 | 4 | -17 | 436* | 242
O=C(O)CCC(NC(=O)c1ccccc1C(=O)O)C(=O)O (configuration not stated) | · | · | · | 1 | · | · | · | ·
CCn1nnc(-c2ccccc2NS(=O)(=O)c2ccc(S(=O)(=O)N3CCCCCC3)cc2)n1 | -2 | 0.2 | -0.005 | -2 | 4 | -8 | · | ·
Cc1cccc(NC(=O)c2ccccn2)c1C | -3 | 0.83 | -1.9* | -2 | 2 | -10 | 658 | 256
O=C(O)C1CSC(CCc2ccccc2)N1 (configuration not stated) | -9 | 1.6 | 0.82 | 2 | -2 | 7 | · | ·
CC1CN(Cc2nc3c(c(=O)n(C)c(=O)n3C)n2Cc2ccc(Cl)cc2)CC(C)O1 (configuration not stated) | -2 | -0.4 | -0.6 | -1 | -2 | -7 | · | ·
O=S1(=O)CC=C(CSc2nc3ccccc3[nH]2)C1 | 11 | 0.056 | -2.3* | 0 | 2 | -2 | 566 | 201
